# Laboratory results: PubChem BioAssay (NCI)
# This is part of a sample that, as a whole, favours compounds with a hit. Of some 83,000 tested, about 20% had one in any assay.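 Values shown are percent growth following 48 h exposure of cells in 96-well plates to a single concentration of compound; below 10 was considered active.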 Values without a mark were called inactive. Activity calls are given as the source filed them.
# Columns and labels:
# Experiment in all cases: NCI-60 one-dose screen, 48 h (100 = growth as untreated, 0 = no growth, -100 = all killed)
# Settings in all cases: 10 µM unless noted
# [1] = tested on: NCI-H23 lung
# [2] = tested on: NCI-H226 lung
# [3] = tested on: NCI-H322M lung
# [4] = tested on: HOP-62 NSCLC
# [5] = tested on: NCI-H460 lung
# [6] = tested on: HOP-92 NSCLC
# [7] = tested on: NCI-H522 lung
# [8] = tested on: A549/ATCC NSCLC
# [9] = tested on: 786-0 renal
# [10] = tested on: COLO 205 colon
# [11] = tested on: DU-145 prostate
# [12] = tested on: K-562 leukemia
# [13] = tested on: MALME-3M melanoma
# [14] = tested on: MDA-MB-231 breast
# [15] = tested on: RXF 393 renal
# [16] = tested on: SF-268 CNS
# [17] = tested on: SF-295 CNS
# [18] = tested on: SF-539 CNS
# [19] = tested on: UACC-257 melanoma
# [20] = tested on: M14 melanoma
SMILES,growth [1],growth [2],growth [3],growth [4],growth [5],growth [6],growth [7],growth [8],growth [9],growth [10],growth [11],growth [12],growth [13],growth [14],growth [15],growth [16],growth [17],growth [18],growth [19],growth [20]
COc1ccc(-c2cc(-c3ccc(Nc4nc(Nc5ccc(Cl)cc5)nc(Nc5ccc(Cl)cc5)n4)cc3)no2)cc1,66.5%,110%,79.5%,100%,74.8%,-28.6% (active),84.5%,62.5%,80.6%,79.5%,91.3%,69.9%,104%,82.1%,-8.53% (active),72.9%,73%,86.1%,105%,86.7%
Cc1cccc(CN(Nc2ccccc2)c2ccccc2)n1,104%,103%,96.7%,99.8%,101%,65%,103%,93.1%,107%,111%,107%,87.5%,89.8%,118%,96.3%,101%,118%,96.6%,98.7%,105%
CCOC(=O)CC1CSC(N/N=C(/C)c2cccc(C(F)(F)F)c2)=N1 (stereo not given),103%,99.6%,89.6%,97%,110%,100%,82.2%,87.7%,97%,107%,102%,80.6%,95.3%,94.4%,109%,100%,93.5%,103%,87.9%,101%
CCCNNC(=O)c1ccc(CNC(=O)/C=C/c2ccccc2)cc1,50.3% [2.5 µM],73.4% [2.5 µM],34.5% [2.5 µM],20.3% [2.5 µM],40.2% [2.5 µM],25.6% [2.5 µM],38.3% [2.5 µM],34.8% [2.5 µM],33.1% [2.5 µM],-16.5% [2.5 µM] (active),37% [2.5 µM],15% [2.5 µM],30.1% [2.5 µM],55.7% [2.5 µM],1.56% [2.5 µM] (active),52.6% [2.5 µM],33.3% [2.5 µM],44.2% [2.5 µM],24.1% [2.5 µM],29.9% [2.5 µM]
CC(C)(C#N)c1cc(C(=O)Nc2cc(Nc3ncccc3-c3ncnc4nc[nH]c34)ccc2F)cc(C(F)(F)F)c1,24.3%,41.8%,67.2%,45.7%,35.9%,-5.84% (active),62%,49.7%,64%,11.9%,66%,5.56% (active),2.06% (active),18.3%,91.7%,66.2%,74.5%,32.1%,12%,6.18% (active)
O=C(c1ccccc1)[C@@H](c1ccccc1)[C@]1(O)C(=O)Nc2ccccc21,95%,83.1%,87.4%,77.3%,95%,74%,93.7%,103%,97.7%,84.1%,103%,102%,98.2%,88.4%,98.6%,84.9%,95.8%,95.3%,96.8%,95.5%
C/C(=N\NC(=O)c1ccc(C(C)(C)C)cc1)c1ccc(O)cc1O,23.7%,25.6%,25.5%,20.9%,3.99% (active),59.3%,27.5%,21.5%,15.3%,7.24% (active),29.3%,12.9%,28.4%,37.4%,-9.15% (active),27.6%,16.2%,14.7%,8.32% (active),23%
Cc1nc2sc(C(=O)Nc3ccccc3)c(N)c2cc1C(O)c1ccccc1 (stereo not given),33.5%,64%,56.3%,39.6%,4.01% (active),63.7%,12.8%,24.4%,40.8%,-8.82% (active),18.1%,7.04% (active),60.8%,16.7%,40%,47.9%,4.69% (active),-5.44% (active),72.5%,20.3%
CCCCC#Cc1c(I)n(C2OC(CO[Si](C)(C)C(C)(C)C)C3OC(C)(C)OC32)c(=O)[nH]c1=O (stereo not given),78%,88.2%,84.3%,102%,107%,-30.5% (active),79.9%,94%,82.4%,-59.1% (active),74.1%,36.3%,60.6%,79%,-56.4% (active),98.4%,113%,88.1%,55.1%,76%
O=C(CSc1nnc(-c2cc(-c3ccc(Cl)cc3)nc3ccccc23)n1-c1ccccc1)Nc1ccc(Cl)cc1,99.7%,95%,102%,114%,100%,111%,93.4%,96.2%,96.8%,115%,107%,85.1%,107%,89.7%,118%,94%,99.5%,111%,96.2%,109%
CCCN1C(=O)N(CCC)C2C1NC(=S)N2/N=C/C=C/c1ccccc1OC (stereo not given),36.4%,55.4%,44.6%,38.7%,6.85% (active),77.4%,-11.3% (active),13.1%,35.6%,17.6%,14.2%,12.6%,40.4%,23.9%,-29.8% (active),62.9%,10.9%,-30.6% (active),60.5%,-0.388% (active)
CCOC(=O)C1=C(C)N(C)C(=O)N(C)C1c1ccccc1 (stereo not given),96.7%,93.3%,98.6%,81.7%,101%,78.5%,86.9%,104%,100%,98.5%,107%,82.2%,87.2%,97.3%,105%,108%,90.6%,91.4%,92.5%,94.2%
COc1cc(C2CC(c3cccc(Nc4ccncc4)c3)=Nc3c(N)ncnc3N2)cc(OC)c1OC (stereo not given),95.5%,89%,92.2%,86.7%,95.9%,76%,82.1%,84%,95.9%,96.6%,88.3%,29.3%,83.7%,91%,94.2%,79%,95.5%,94.8%,88.2%,90.7%
N#Cc1c(-c2ccc(F)cc2)cc(-c2cccc(Cl)c2)[nH]c1=O,62.8%,54.1%,75.2%,28%,86.8%,29.7%,57.9%,46.3%,42.1%,116%,73.9%,56.2%,70.1%,60.7%,51.7%,41.9%,71.4%,9.45% (active),93.8%,82.3%
COc1cc2c(cc1-c1c(C)noc1C)ncc1nc(C3CCOCC3)n(C3CCC(OC(F)F)CC3)c12 (stereo not given),56.7%,67.9%,52.4%,30.4%,72.6%,21.8%,3.74% (active),57.4%,51.8%,22.6%,73.2%,47.6%,44.1%,36.2%,59%,64.9%,53.5%,56.6%,47.7%,54.6%
